Activity calls are given as the source filed them. How the source made its calls: active means hit-call score of the fitted dose curve at least 0.9, where 1 is the maximum; inactive means score below 0.9.

Tumor necrosis factor (Homo sapiens), sequence (P01375 whole entry, looked up): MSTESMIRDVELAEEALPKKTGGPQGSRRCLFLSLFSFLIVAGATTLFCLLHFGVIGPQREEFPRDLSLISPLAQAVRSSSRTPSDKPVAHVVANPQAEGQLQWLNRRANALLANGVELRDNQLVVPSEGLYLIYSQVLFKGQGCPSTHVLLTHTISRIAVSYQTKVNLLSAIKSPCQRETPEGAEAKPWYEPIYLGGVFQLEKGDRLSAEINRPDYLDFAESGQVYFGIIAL

Read-out in the assay: Tumor necrosis factor (Homo sapiens) (UniProt P01375)
Briefly: BSK_BT_xTNFa: BioMAP Diversity Plus: BT Assay for Tumor necrosis factor alpha (TNF-alpha) Biomarker Activity (AID 2284230). Conditions: primary human B cells with PBMC. The protocol:
BSK_BT is a cell-based, multiplexed-readout assay that uses B cell and peripheral blood mononuclear cells, a human vascular primary cell co-culture, with measurements taken at 24 hours after chemical dosing in a microplate: 96-well plate.BSK_BT_xTNFa is an assay component of the BSK_BT assay. It measures secreted TNF-alpha related to regulation of gene expression using LumineX xMAP technology.Data from the assay component BSK_BT_xTNFa was analyzed at the endpoint, BSK_BT_xTNFa, in the positive analysis fitting direction relative to DMSO as the negative control and baseline of activity. Using a type of cytokine quantitation reporter, gain or loss-of-signal activity can be used to understand protein changes. To generalize the intended target to other relatable targets, this assay endpoint is annotated to the 'cytokine' intended target family, where the subfamily is 'inflammatory factor'.
The levels of cell surface (or secreted, indicated by the prefix "s") biomarker endpoints were measured by ELISA. Overt cytotoxicity to cells in confluent adherent cultures (all systems other than the BT system) was assessed by measuring total protein levels using sulforhodamine B (SRB) staining in parallel cultures at the time of biomarker measurements, indicated as SRB endpoints. For proliferation assays for adherent cell types, individual cell types are cultured at sub-confluence and relative cell numbers quantified by SRB staining at time points optimized for each system (48 h: 3C and CASM3C systems; 72 h: BT and HDF3CGF systems; 96 h: SAg system). SRB was performed by staining cells with 0.1% SRB after fixation with 10% TCA and reading wells at 560 nm.Viability and proliferation of PBMC (T cells) was quantified by Alamar Blue reduction for the SAg and BT systems. For PBMC viability (referred to as PBMC Cytotoxicity within the assay endpoint names), cells were plated (75,000/well in a 96-well plate) and then chemical samples added for 1 h before addition of activators, SEB and TSST-1 (20 ng/mL final concentration each). Cells were incubated for 90 h. Then, Alamar Blue (20 uL/well) (Invitrogen, Cat DAL1100) was added for 6 h, and the plates were read with a fluorescence microplate reader at 546/580 nm (excitation/emission). For PBMC proliferation, cells were plated and activated as above but incubated for only 16 h prior to addition of Alamar Blue. Plates were read after 6 h.
Take `CN(CCOc1ccc(CC2SC(=O)NC2=O)cc1)c1ccccn1` (stereo not drawn): the result was inactive.

On to `CNC[C@H](O)c1cccc(O)c1`, for which the outcome was inactive.

Take `Cc1ccc2n[nH]nc2c1`: the result was inactive.

Broadly, the AC50 is the midpoint of the concentration-response curve, whichever way the signal moves. In the case of `O=C1CCCCCCCCCCCCCCO1`, the AC50 is 35.8 µM (active).

As for `C=C(C)C(=O)O[C@H]1C[C@@H]2CC[C@@]1(C)C2(C)C`, the outcome was inactive.

Turning to `O=C1OC2(c3cc(Br)c(O)c(Br)c3Oc3c2cc(Br)c(O)c3Br)c2c(Cl)c(Cl)c(Cl)c(Cl)c21`, the AC50 was 13.2 µM (active).

`O=C(O)C[C@H](O)C[C@H](O)/C=C/c1c(C2CC2)nc2ccccc2c1-c1ccc(F)cc1`: the AC50 was 3 µM (active).

As for `O=P(c1ccccc1)(c1ccccc1)c1ccccc1`, the outcome was inactive.

As to `COC(=O)c1ccc(C)cc1`, the result was inactive.

As for `CCCCCCCCCCCCCCCCCC(=O)OCC(CC)CCCC` (stereo not drawn), the outcome was inactive.

Consider `O=C(O)c1cn(C2CC2)c2cc(N3CCNCC3)c(F)cc2c1=O`, for which the outcome was inactive.

`CC(=O)/C=C/C1=C(C)CCCC1(C)C`: the result was inactive.

In the case of `CC(C)(COC(=O)c1ccccc1)COC(=O)c1ccccc1`, the outcome was inactive.

With `N#Cc1ccc(CC(=NNC(=O)Nc2ccc(OC(F)(F)F)cc2)c2cccc(C(F)(F)F)c2)cc1`, the result was inactive.

For `CCc1c(C)cc(N)c(CC)c1N`, the outcome was inactive.

Take `CC(=O)Nc1ccccc1O`: the result was inactive.

On to `CCn1c2ccccc2c2cc(N)ccc21`, for which the outcome was inactive.

With `C#C[C@]1(O)CC[C@H]2[C@@H]3CCC4=Cc5oncc5C[C@]4(C)[C@H]3CC[C@@]21C`, the AC50 is 33.7 µM (active).

Take `CC1COc2ccccc2N1C(=O)C(Cl)Cl` (stereo not drawn): the outcome was inactive.

For `Nc1cc([N+](=O)[O-])ccc1Cl`, the outcome was inactive.

In the case of `C=C[Si](OCC)(OCC)OCC`, the outcome was inactive.

As to `CCCCC(CC)COC(=O)/C=C\C(=O)OCC(CC)CCCC` (stereo not drawn), the outcome was inactive.

Consider `CCCCC(CC)COCCC#N` (stereo not drawn), for which the outcome was inactive.

On to `O=C=NC1CCC(CC2CCC(N=C=O)CC2)CC1` (stereo not drawn), for which the result was inactive.

Consider `CCCCC/C=C/C=C/C=O`, for which the AC50 is 35.7 µM (active).

Consider `O=[N+]([O-])c1cc(C(F)(F)F)ccc1Cl`, for which the result was inactive.

Consider `c1ccc2sc(SN(C3CCCCC3)C3CCCCC3)nc2c1`, for which the result was inactive.

On to `CCCCCCCCC=O`, for which the result was inactive.

Regarding `BrC1CCC(Br)C(Br)CCC(Br)C(Br)CCC1Br` (stereo not drawn), the AC50 was 28.2 µM (active).

Regarding `CC(C)c1ccc(C(C)C)cc1`, the outcome was inactive.

As to `Cc1ccc(O)c(C(C)(C)C)c1`, the result was inactive.

On to `O=C(O)c1cn(-c2ccc(F)cc2)c2cc(N3CCNCC3)c(F)cc2c1=O`, for which the outcome was inactive.

Take `Cc1ccc(Nc2ccc(O)c3c2C(=O)c2ccccc2C3=O)cc1`: the result was inactive.

Take `c1ccc2c(c1)c1cccc3ccc4cccc2c4c31`: the outcome was inactive.

`CC1CCC(C(C)CS)CC1S` (stereo not drawn): the result was inactive.

For `CCCCCCCCCC=O`, the result was inactive.

As to `CC(=O)O[C@]1(C(C)=O)CC[C@H]2[C@@H]3C[C@H](C)C4=CC(=O)CC[C@]4(C)[C@H]3CC[C@@]21C`, the result was inactive.

Regarding `CC(C)Oc1ccccc1O`, the result was inactive.

Values taken from PubChem BioAssay (EPA / NIEHS).
